Where “and” joins values, the source holds several entries; their conditions need not be identical. Equal entries are not always repeated. Calls of active or inactive are those of the source.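 Rule for the calls, unless noted: active = inhibition at or above 50% relative to wild type and mutant plate controls; inactive = inhibition below 50%.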
How the values were obtained:
[1] = reduction of polyQ htt aggregates in cells – imaging, exon1htt(103Q)mCFP cells, high-content imaging, primary screen (AID 483;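 active = visual image review flags a hit and inhibition of aggregation exceeds 20%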;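 note: compound exposure lasted 3 days before fixation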;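 for nuclei count: percent of the per-plate median nuclei count of sample wells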); settings: exon1htt(103Q)mCFP cell line, aggregate imaging, at 2 µM; inhibition of aggregation: stronger effect = higher value; nuclei count: measured here: cell count, toxicity
[2] = endothelial E-selectin expression blockers – imaging, HUVEC, immunofluorescence, MLSMR starter and 10KST1 sets, primary screen (AID 487;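 active = visually confirmed hit in the image check and inhibition above 20%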;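 for inhibition: signal is fraction of cell area covered by stained E-selectin grains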;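 for nuclei count: 100% = median nuclei count of all wells on the same plate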); settings: HUVEC TNFalpha-induced E-selectin immunofluorescence imaging, at 2 µM; inhibition: stronger effect = higher value; nuclei count: measured here: cell number, toxicity
[3] = Primary imaging screen for DUSP6 inhibitors that restore phospho-Erk in transfected HeLa cells, chemical complementation (AID 609;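 active = compounds giving at least 50% inhibition in the cell-based MKP-3 phosphatase rescue imaging test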;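 for inhibition: phospho-Erk level distribution per well compared with pooled transfected vehicle control wells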); settings: HeLa MKP-3 transfected, phospho-Erk imaging KS statistic, at 10 µM
[4] = biological target: Dual specificity protein phosphatase 6 (Homo sapiens) (UniProt Q16828); assay: as above; settings: HeLa MKP-3 transfected, phospho-Erk imaging KS statistic, at 10 µM, stronger effect = higher value
Sequence of Dual specificity protein phosphatase 6 (Homo sapiens) (Q16828 whole entry, looked up): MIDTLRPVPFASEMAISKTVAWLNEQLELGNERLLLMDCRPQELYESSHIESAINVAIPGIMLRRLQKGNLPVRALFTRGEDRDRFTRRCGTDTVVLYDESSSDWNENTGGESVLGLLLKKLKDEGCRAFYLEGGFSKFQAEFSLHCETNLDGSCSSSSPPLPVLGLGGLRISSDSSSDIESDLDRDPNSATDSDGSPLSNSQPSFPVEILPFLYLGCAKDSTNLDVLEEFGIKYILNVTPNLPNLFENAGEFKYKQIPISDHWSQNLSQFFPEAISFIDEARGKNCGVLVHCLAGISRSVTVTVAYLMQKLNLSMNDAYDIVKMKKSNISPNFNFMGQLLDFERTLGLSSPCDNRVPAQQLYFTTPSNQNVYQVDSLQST

[5] = biological target: Voltage-gated potassium channel subunit beta-2 (Rattus norvegicus) (UniProt P62483); assay: inhibitors of rat Kvbeta2 reductase activity – biochemical, NADPH fluorescence, primary screen (AID 622;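 active = fluorescence slope higher than the sample average by over 3 SD, cut at about -0.22 in these data, passing the limit was not always enough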;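 note: slope of raw intensity against log time taken from 70 to 1610 s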); settings: recombinant KvBeta, 4-cyanobenzaldehyde reduction, at 10 µM, stronger effect = higher value
Sequence of Voltage-gated potassium channel subunit beta-2 (Rattus norvegicus) (P62483 whole entry, looked up): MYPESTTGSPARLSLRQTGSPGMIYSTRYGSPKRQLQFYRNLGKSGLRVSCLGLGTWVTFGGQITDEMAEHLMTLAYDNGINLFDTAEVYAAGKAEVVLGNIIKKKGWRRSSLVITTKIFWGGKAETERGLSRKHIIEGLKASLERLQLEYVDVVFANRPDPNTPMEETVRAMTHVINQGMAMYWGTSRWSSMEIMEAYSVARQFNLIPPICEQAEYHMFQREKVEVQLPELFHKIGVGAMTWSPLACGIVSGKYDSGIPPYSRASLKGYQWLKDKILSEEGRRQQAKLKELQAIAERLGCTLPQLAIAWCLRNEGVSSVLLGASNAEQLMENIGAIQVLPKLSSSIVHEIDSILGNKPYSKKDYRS

[6] = biological target: Voltage-gated potassium channel subunit beta-2 (Rattus norvegicus) (UniProt P62483); assay: enhancers of rat Kvbeta2 NADPH turnover – biochemical, NADPH fluorescence, primary screen (AID 623;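 active = NADPH fluorescence slope more negative than the mean of all samples by about 3 SD, 99.7% confidence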;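 note: fluorescence intensity change per second fitted from 20 to 320 s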); settings: Recombinant KvBeta, NADPH fluorescence decrease slope, 10 min; at 10 µM; stronger effect = lower value
[7] = biological target: Alpha-2C adrenergic receptor (Homo sapiens) (UniProt P18825); assay: compounds altering alpha2C-coupled GIRK flux – cell-based, HEK293 alpha2C/GIRK1/2, thallium flux, primary screen (AID 624;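 active = fluorescence slope after compound addition differing from the mean of all screened samples at 99.7% confidence, in either direction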;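 note: slope of fluorescence ratio to pre-addition baseline per second over 15 to 24 s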); settings: thallium flux BTC fluorescence, at 10 µM, actives lie on both sides
Sequence of Alpha-2C adrenergic receptor (Homo sapiens) (P18825 whole entry, looked up): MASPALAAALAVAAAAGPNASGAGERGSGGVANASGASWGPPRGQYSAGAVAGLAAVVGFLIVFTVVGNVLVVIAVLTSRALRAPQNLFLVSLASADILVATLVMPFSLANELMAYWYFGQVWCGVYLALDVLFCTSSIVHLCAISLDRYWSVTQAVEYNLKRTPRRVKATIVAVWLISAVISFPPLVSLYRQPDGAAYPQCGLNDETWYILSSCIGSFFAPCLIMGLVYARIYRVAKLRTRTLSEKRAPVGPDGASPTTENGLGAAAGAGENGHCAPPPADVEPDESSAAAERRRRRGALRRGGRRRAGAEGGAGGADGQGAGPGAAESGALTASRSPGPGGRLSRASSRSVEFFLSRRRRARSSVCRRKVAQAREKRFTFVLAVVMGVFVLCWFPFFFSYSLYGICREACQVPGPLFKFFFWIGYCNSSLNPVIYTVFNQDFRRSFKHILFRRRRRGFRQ

[8] = loss of swimming-algae plug formation – whole organism, Chlamydomonas reinhardtii, WT vs cilia-less mutant, absorbance, 96-well, primary screen (AID 463189); settings: Chlamydomonas reinhardtii gravitaxis, OD600 absorbance, 2 days; at 10 µM; stronger effect = higher value;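 note: 0% = wild type cc124 cells in DMSO and 100% = ciliumless bld1 mutant cells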
[9] = blockers of RIG-like receptor reporter activation – cell-based, Sendai virus stimulus, luciferase, 10K MLSCN set, TLR/RLR signaling modifier project, primary screen (AID 602276;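 active = inhibition at or above 50% at 10 µM; inactive = inhibition below 50%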;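 note: firefly luciferase from ISG56 promoter only with Renilla not read in this screen; 0% = Sendai virus plus DMSO and 100% = medium plus DMSO without virus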); settings: HEK293 RL24 IRF3 luciferase reporter, at 10 µM, stronger effect = higher value
[10] = TLR3 IRF3 reporter activation blockers – cell-based, poly I:C stimulus, luciferase, 10K MLSCN set, primary screen (AID 602277;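 active = inhibition of the reporter signal at or above 50%; inactive = inhibition below 50%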); settings: HEK293-TLR3 RL24 IRF3 luciferase reporter, at 10 µM, stronger effect = higher value
[11] = inhibitors of larval lipid processing in zebrafish, primary screen, whole organism, PED6 fluorescence, gall bladder and intestine (AID 686;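 active = a full or partial loss of lipid-probe fluorescence in the fish gall bladder, intestine or both, judged by eye; inactive = no fluorescence loss, or compound toxic to the fish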;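 note: larvae 5 to 7 days old with five fish per well; signal comes from phospholipase A2 cleavage of quenched PED6 carried via bile; overnight exposure to compound and PED6 before scoring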); settings: Zebrafish larvae PED6 lipid processing, fluorescence scoring
[12] = biological target: Muscarinic acetylcholine receptor M4 (Homo sapiens) (UniProt P08173); assay: M4-linked GIRK flux change, two-sided – cell-based, HEK293 M4/GIRK, thallium flux, BTC-AM, M4 allosteric agonist project, primary screen (AID 625;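 active = fluorescence slope after compound addition differing from the mean of all tested samples at 99.7% confidence, mostly higher but some lower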;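 note: thallium influx through GIRK channels coupled to M4 in HEK293 cells with BTC-AM dye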); settings: at 10 µM, actives lie on both sides
Sequence of Muscarinic acetylcholine receptor M4 (Homo sapiens) (P08173 whole entry, looked up): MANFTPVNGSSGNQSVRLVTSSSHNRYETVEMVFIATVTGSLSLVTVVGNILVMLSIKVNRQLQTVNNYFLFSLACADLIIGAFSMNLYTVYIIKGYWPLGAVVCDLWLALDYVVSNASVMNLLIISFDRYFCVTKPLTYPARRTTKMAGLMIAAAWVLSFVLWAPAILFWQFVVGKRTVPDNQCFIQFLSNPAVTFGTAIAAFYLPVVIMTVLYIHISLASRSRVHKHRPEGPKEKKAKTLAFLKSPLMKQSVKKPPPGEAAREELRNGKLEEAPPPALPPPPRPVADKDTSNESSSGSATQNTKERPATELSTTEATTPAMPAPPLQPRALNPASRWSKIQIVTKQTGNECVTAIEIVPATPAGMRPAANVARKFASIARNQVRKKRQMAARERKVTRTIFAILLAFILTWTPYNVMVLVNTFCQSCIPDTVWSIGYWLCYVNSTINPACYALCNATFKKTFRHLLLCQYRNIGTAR

[13] = measured here: cell density z-score
[14] = measured here: nuclear c-Myc green intensity z-score
[15] = measured here: nuclear pErk red intensity z-score, stronger effect = higher value

| Structure (SMILES) | inhibition of aggregation [1] | nuclei count [1] | inhibition [2] | nuclei count [2] | z-score [3, 13] | z-score [3, 14] | z-score [3, 15] | inhibition [4] | fluorescence slope [5] | NADPH fluorescence slope [6] | slope [7] | inhibition [8] | inhibition [9] | inhibition [10] | outcome [11] | z-score ([3]; measured here: cell density z-score, cells stimulated with TPA for 15 min) | z-score ([3]; measured here: nuclear c-Myc green intensity z-score, cells stimulated with TPA for 15 min) | z-score ([3]; measured here: nuclear pErk red intensity z-score, stronger effect = higher value, cells stimulated with TPA for 15 min) | fluorescence slope [12] |
| --- | --- | --- | --- | --- | --- | --- | --- | --- | --- | --- | --- | --- | --- | --- | --- | --- | --- | --- | --- |
| O=c1[nH]c2ccccc2n1CCCN1CCC(n2c(=O)[nH]c3cc(Cl)ccc32)CC1 | 13.3% (inactive) | 79.8% | -81.4% (inactive) | 120% | -1.29 | 0.926 | 0.563 | 12.4% (inactive) | -0.455 (inactive) | -4.5e-05 (inactive) | 0.00301 (inactive) | 2.96% (inactive) and 11.3% (inactive) | 7.67% (inactive) | 18.2% (inactive) |  |  |  |  |  |
| O=C1CC[C@@]2(O)[C@H]3Cc4ccc(O)c5c4[C@@]2(CCN3CC2CC2)[C@H]1O5 |  |  | -64.2% (inactive) | 120% | 1.03 | 0.419 | 0.423 | 11.3% (inactive) | -0.463 (inactive) | -9.1e-06 (inactive) | 0.0048 (inactive) | 17.1% (inactive) | 10.3% (inactive) | 48.8% (inactive) | inactive |  |  |  |  |
| CC[C@@H]1C(=O)OC[C@@H]1Cc1cncn1C | 8.3% (inactive) and -13.2% (inactive) | 112% and 101% | -46.3% (inactive) and -64.9% (inactive) | 122% and 127% |  |  |  | 11.3% [cells stimulated with TPA for 15 min] (inactive) and 10.2% [cells stimulated with TPA for 15 min] (inactive) | -0.572 (inactive) and -0.488 (inactive) | 7.3e-06 (inactive) and -6e-05 (inactive) |  |  | 18.4% (inactive) and -3.13% (inactive) | 19% (inactive) and 27% (inactive) | inactive [screened at 20 µM (by protocol)] | 0.654 and -2.12 | -1.14 and -0.253 | 0.525 and 1.62 |  |
| CCN(CC)c1ncnc2c1ncn2[C@@H]1O[C@H](COP(=O)(O)OP(=O)(O)C(Br)(Br)P(=O)(O)O)[C@@H](O)[C@H]1O |  |  |  |  |  |  |  |  |  |  |  | -12.6% (inactive) |  |  |  |  |  |  |  |
| CCCC(C)(COC(N)=O)COC(=O)NC(C)C (centres undefined) | 18.2% (inactive) | 100% | 0.8% (inactive) | 106% | -1.69 | 0.189 | -1.67 | -0.493% (inactive) | -0.459 (inactive) | 1.2e-05 (inactive) | 0.0053 (inactive) | -1.2% (inactive) and -10.3% (inactive) | 3.15% (inactive) | 14.5% (inactive) | inactive |  |  |  |  |
| CN(C)[C@@H]1C(=O)C(C(N)=O)=C(O)[C@@]2(O)C(=O)C3=C(O)c4c(O)cccc4[C@@](C)(O)[C@H]3[C@H](O)[C@@H]12 | 62.6% (active) | 102% | -42.6% (inactive) | 123% | 1.9 | -1.29 | -0.511 | 8% (inactive) | -0.459 (inactive) | -9.9e-05 (inactive) | 0.00569 (inactive) | 12% (inactive) | -6.24% (inactive) | 5.5% (inactive) | inactive |  |  |  |  |
| c1ccc2nc(N3CCNCC3)ccc2c1 |  |  |  |  |  |  |  |  |  |  |  | 4.23% (inactive) |  |  |  |  |  |  |  |
| CCCN(CCC)[C@@H]1CCc2cccc(O)c2C1 |  |  |  |  |  |  |  |  |  |  |  | -6.71% (inactive) |  |  |  |  |  |  |  |
| Cn1c(O)c(C(=O)c2ccccc2Cl)c(=O)n(C)c1=O |  |  | 35.3% (inactive) | 79.3% | -0.324 | 0.445 | 0.96 | 5.57% (inactive) | -0.47 (inactive) | -3.4e-05 (inactive) |  | 9.5% (inactive) |  |  | inactive |  |  |  | 0.00543 (inactive) |
| O=C(COc1ccc2ccccc2c1)N1CCN(C2CCN(Cc3ccccc3)CC2)CC1 | 2.5% (inactive) | 75.6% | -123% (inactive) | 138% | 0.592 | -1.17 | 0.865 | 1.04% (inactive) | -0.309 (inactive) | 1.5e-05 (inactive) | 0.00353 (inactive) | 64.5% (active) | 8.43% (inactive) | -13.3% (inactive) | inactive |  |  |  |  |

Source: PubChem BioAssay
